Screening results from PubChem.
tim10-1 inh – growth inhibitors of tim10-1 mutant yeast, primary screen, luminescence, uHTS. AID 463190, 2010. inhibition, % at 20 µM. 330,000 tested, 2.2% active. S. cerevisiae tim10-1 ts strain growth, BacTiter-Glo, 24 h;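 active = inhibition of at least 40%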;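 also: mutant grown at 25 °C; 0% = DMSO wells with yeast and 100% = wells holding no yeast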
SKKanGAS inh – S. pyogenes SKKanGAS growth inhibitors in kanamycin, primary screen, streptokinase expression inhibitor project, SKKanGAS strain, BacTiter-Glo luminescence. 6 h. inhibition, % at 7.5 µM. 300,000 tested, 1.3% active;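 active = mean replicate score, as percent of positive control median, at least 50; inconclusive = mean below 50 but one replicate at or above 50; inactive = mean and every replicate below 50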;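 also: strain carries kanamycin resistance gene driven by streptokinase promoter and grows in 40 µg/ml kanamycin; loss of luminescence reflects streptokinase promoter inhibition or plain growth inhibition; 0% = median of DMSO wells and 100% = positive control at its reference dose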
Calb FLC – C. albicans growth inhibition with fluconazole, primary screen, CaCi-2 strain, Alamar Blue fluorescence | C. albicans CaCi-2 (fluconazole-resistant clinical isolate) + fluconazole, 48 h | growth inhibition, % (concentration not given with the values) | 300,000 tested, 0.57% active;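 active = growth inhibition above about 58% in most replicates, limit read from the data, passing the limit was not always enough; inconclusive = exactly half the replicates above a set limit; inactive = most replicates below a set limit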;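 also: all wells also contain fluconazole at 8 µg/ml as a sub-toxic cotreatment; 0% = median of DMSO wells and 100% = median of geldanamycin control wells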
tim23-1 inh – growth inhibitors of tim23-1 mutant yeast, primary screen, luminescence, uHTS | S. cerevisiae tim23-1 growth, BacTiter-Glo luminescence, 24 h | inhibition, % at 20 µM | 330,000 tested, 1.3% active | AID 463212, 2010;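 active = growth inhibition of the mutant yeast at or above 50%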;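 also: temperature-sensitive mutant grown at 25 °C; plate controls were DMSO-treated mutant yeast for no effect and medium wells lacking yeast for full effect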
PfHsp90 yeast 2 – growth inhibition of PfHsp90-expressing yeast, primary screen, antimalarial PfHsp90 inhibitor project, S. cerevisiae, BacTiter-Glo luminescence, single point, set 2. BacTiter-Glo ATP, 48 h; yeast lacking PDR1 and PDR3 efflux regulators. inhibition, % at 9.4 µM. 310,000 tested, 0.32% active. AID 504621, 2011;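 active = every replicate shows inhibition above about 80%, whatever the replicate mean, limit read from the data; inconclusive = mean inhibition reaches the set limit but some replicate falls short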;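 also: 0% = DMSO neutral controls and 100% = 20 µM radicicol positive controls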
TIM10 inh – growth inhibitors of isogenic TIM10 control yeast, primary screen, counter-screen for tim10-1 yeast inhibitor project, luminescence, uHTS | AID 463195, 2010 | 330,000 tested, 1.4% active | S. cerevisiae TIM10 strain growth, BacTiter-Glo luminescence, 24 h | inhibition, % at 10 µM;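 active = inhibition of 40% or more at the single tested concentration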;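 also: wild-type TIM10 isogenic control strain grown at permissive 25 °C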
tim23-1 conf – tim23-1 mutant yeast growth inhibitors, confirmation, luminescence, single concentration; shares compounds with tim23-1 inh; S. cerevisiae tim23-1 growth, BacTiter-Glo luminescence, 24 h; inhibition, % at 20 µM; 4,400 tested, 83% active; AID 463218, 2010;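 active = inhibition above about 39% in either of two replicate wells at 20 µM, limit read from the data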;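 also: temperature-sensitive tim23-1 mutant grown at 25 °C; 0% = DMSO wells with yeast and 100% = medium wells without yeast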
* = called active by the depositor; ? = inconclusive; / = no result shown. Most compounds without a hit are left out; they make up all but 4.7% or so of the library.

SMILES | tim10-1 inh | SKKanGAS inh | Calb FLC | tim23-1 inh | PfHsp90 yeast 2 | TIM10 inh | tim23-1 conf
O=c1c2ccccc2nc(-c2ccc([N+](=O)[O-])cc2)n1O | 37 | 2 | 61 | 52* | 8 | 30 | 47*
Clc1cncc(Cl)c1N/N=C/c1ccncc1 | 0 | -3 | 4 | 54* | 2 | 18 | 25
NC(=O)c1ccsc1NC(=O)CS(=O)(=O)c1ccc(F)cc1 | -3 | -15 | / | -13 | 7 | 1 | /
O=C(N/N=C/c1ccccc1)c1c(O)c2ccccc2[nH]c1=O | -31 | 20 | -4 | 73* | 18 | 11 | 10
CCCOc1cc(C)nc(-c2ccccc2O)n1 | 14 | -15 | 18 | 7 | -6 | -8 | /
COc1ccc(NS(=O)(=O)c2ccc(N3CCOCC3)c(N)c2)cc1 | 2 | / | / | 4 | 7 | -7 | /
N#Cc1ccc(NC(=O)COC(=O)c2cccnc2Cl)cc1 | -23 | / | / | -10 | -1 | -1 | /
Cc1cccc(NC(=O)C2(c3ccccc3)CC2(Cl)Cl)c1 (stereo not drawn) | 39 | 6 | 33 | 26 | -8 | 23 | /
CCOc1ccc(S(=O)(=O)Nc2cccc(C(=O)N(C)Cc3cccc(OC)c3OC)c2)cc1 | 11 | 1 | 4 | 2 | -29 | 0 | /
CC(Oc1ccccc1)C(=O)Nc1nc(-c2ccccn2)cs1 (stereo not drawn) | 23 | / | / | 35 | / | 18 | /
CCN(C(=S)NC(=O)c1ccccc1Br)C1CCCCC1 | 28 | -3 | 8 | 58* | 2 | 35 | 44*
CC1CCN(c2ccccc2NC(=O)c2ccc(F)cc2)CC1 | 26 | 21 | 10 | 25 | 35 | 19 | /
O=C(COC(=O)c1ccc([N+](=O)[O-])s1)NC(c1ccccc1)c1ccccc1 | 20 | 22 | 26 | 4 | -28 | 7 | /
Cc1ccccc1CS(=O)(=O)c1ncc(Cl)c(C(=O)Nc2ccc(F)cc2)n1 | -1 | -12 | 15 | 62* | 114* | 6 | -23
N=C1S/C(=C\c2ccco2)C(=O)N1c1ccc2c(c1)OCO2 | 1 | 2 | -6 | 12 | -16 | 0 | /
Cc1ccc(-c2nc3c(c(=O)c4ccccc4n3C)c(=O)n2Cc2ccco2)cc1 | 6 | 28 | 26 | 53* | 6 | 30 | 46*
CC1CCN(c2ccc(-c3cccs3)nn2)CC1 | 37 | 14 | 1 | 68* | 22 | 38 | 72*
Clc1ccc(-c2csc3ncnc(Cl)c23)cc1 | 9 | 2 | -16 | 60* | -16 | -13 | 42*
COCCCNC(=O)c1ccc(S(=O)(=O)c2ccc(Cl)cc2)c(NC(C)=O)c1 | -5 | 3 | -3 | 0 | 16 | 9 | /
CCc1ccc2c(Cl)c(C(=O)N/N=C/c3c[nH]c4ccccc34)sc2c1 | 9 | 69* | -3 | 52* | 4 | 20 | 39*
Cc1ccccc1NC(=O)CN1C(=O)N/C(=C\c2ccccc2OCc2ccc(C(=O)O)cc2)C1=O | / | 20 | 21 | / | -26 | / | /
Cn1nccc1C(=O)Nc1sc2c(c1C#N)CCCC2 | 21 | -6 | 62 | 26 | -8 | 10 | /
CC(/C=N/NC(=O)c1cccs1)=C\c1ccco1 | 6 | -9 | -11 | 64* | 3 | 23 | 71*
Cc1ccc(C2CC2/C(=N/O)c2ccc(F)cc2)cc1 (stereo not drawn) | 8 | 22 | -15 | 17 | -9 | -2 | /
O=C(Nc1ccc(Cl)c(Cl)c1)c1csc(-c2ccccc2)n1 | 10 | 1 | -14 | -2 | 3 | 3 | /
Cc1ccc2nc(-c3cc(-c4ccccc4)no3)cn2c1 | 3 | -10 | -10 | 55* | 0 | 30 | 47*
CCOC(=O)N/N=C/c1ccc(N(CC)CC)cc1O | 36 | 30 | 0 | 60* | -8 | 37 | 72*
